Among the data in PubChem BioAssay AID651610 (Broad Institute, 2012) are inhibition values, retold here.

Out of some 360,000 compounds screened, about 3,900 (1.1%) were called active.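 How the source made its calls: active means mean replicate inhibition score of at least 50 and every replicate individually at or above 50; inconclusive means only one of the two criteria met; inactive means mean below 50 and not all replicates reaching 50.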 Only a selection was taken, and actives are over-represented in it overall.

A short description of the assay: inhibitors of HIV-1 Env-driven cell-cell fusion, primary screen, HeLa-JRFL effector, CEM21 target cells, luciferase (AID 651610).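 Further: 0% = plate neutral controls and 100% = maraviroc near 300 nM.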 As to conditions: active compounds read high; at 16.7 µM unless noted.
The inhibition is the relative decrease from the control value, in per cent. As for `Cc1ccc(S(=O)(=O)N[C@H]2CC[C@@H](CC(=O)NCc3ccc(Cl)c(Cl)c3)O[C@H]2CO)cc1`, the inhibition was 16.7% (inactive).

As for `COc1ccc(-c2nn(C)c(=O)c3ccccc23)cc1CNC(=O)C1CCCCC1`, the inhibition is 23.3% [at 12.3 µM] (inactive).

For `CCCCNC(=O)N(O)C1N(/N=C/c2ccccc2O)C(=S)SC1(C)C` (configuration not stated), the inhibition was 89.7% [at 12.3 µM] (active).

For the compound `O=C(C[C@H]1CC[C@@H]2NC[C@H](O)COC[C@H]2O1)NCCN1CCCCC1`, the inhibition is 18.8% (inactive).

`CN(C)C(=O)c1cccc(-c2cnc3sc(NCc4ccc5c(c4)OCO5)nn23)c1`: the inhibition was 68.4% [at 12.3 µM] (active).

Take `C[C@@H]1CN([C@H](C)CO)C(=O)Cc2cc(NC(=O)c3ccncc3)ccc2O[C@H]1CN(C)Cc1ccc(-c2ccccc2)cc1`: the inhibition is 18.5% (inactive).

Turning to `O=C(COc1cc(Cl)c(Cl)cc1Cl)NCCc1ccccn1`, the inhibition was -1.39% [at 12.3 µM] (inactive).

As to `C[C@@H]1CCCCO[C@@H](CN(C)C(=O)Nc2ccccc2)[C@@H](C)CN([C@@H](C)CO)C(=O)c2cc(N(C)C)ccc2O1`, the inhibition was -2.93% (inactive).

Turning to `CSCc1nnc(NC(=O)c2ccc(S(=O)(=O)N3CCCCC3C)cc2)o1` (configuration not stated), the inhibition was -0.826% [at 12.3 µM] (inactive).

Consider `C[C@H](CO)N1C[C@H](C)[C@@H](CN(C)C(=O)C2CC2)Oc2cc(C#CC3CC3)ccc2S1(=O)=O`, for which the inhibition is 18.8% (inactive).

With `CO[C@@H]1CN(C)C(=O)c2cc(NC(C)=O)ccc2OC[C@@H](C)N(C(=O)NC2CCCCC2)C[C@H]1C`, the inhibition is 27.6% (inactive).

For `CNC[C@H]1Oc2cc(-c3ccc(OC)cc3)ccc2S(=O)(=O)N([C@H](C)CO)C[C@@H]1C`, the inhibition is 1.64% (inactive).

On to `COc1cc(CNC2CCCCC2)c(Br)cc1OC1CCCC1`, for which the inhibition was -65.6% [at 12.3 µM] (inactive).

As for `COc1ccc(N(CC(=O)Nc2ccc(C)cc2C)S(=O)(=O)c2ccccc2[N+](=O)[O-])c(OC)c1`, the inhibition is 31.2% [at 12.3 µM] (inactive).

`Cc1ccc(S(=O)(=O)Nc2ccc3c(c2)C(=O)N([C@H](C)CO)C[C@H](C)[C@H](CN(C)S(=O)(=O)c2ccc(F)cc2)OCCCC[C@@H](C)O3)cc1`: the inhibition was -11.1% (inactive).

As to `OCCN1CCN(C(=S)c2ccc(-c3ccccc3)cc2)CC1`, the inhibition was 71.3% [at 12.3 µM] (active).

Take `CCCCn1nc(C(=O)Nc2ccc(S(=O)(=O)Nc3ncccn3)cc2)c2ccccc2c1=O`: the inhibition is 3.69% [at 12.3 µM] (inactive).

For the compound `C[C@H]1CN([C@@H](C)CO)C(=O)c2cc(NC(=O)Nc3ccc4c(c3)OCO4)ccc2O[C@H]1CN(C)S(=O)(=O)c1ccc(F)cc1`, the inhibition is 68.9% (active).

Turning to `C[C@H](CO)N1C[C@H](C)[C@H](CN(C)C)Oc2cc(C#CC3CC3)ccc2S1(=O)=O`, the inhibition was -1.04% (inactive).

Regarding `CCSc1nc(-c2ccc(OC)cc2)cc(-c2ccc(OC)cc2)c1C#N`, the inhibition was 66% [at 12.3 µM] (active).

As to `O=C1NC(c2ccccc2)Oc2ccccc21` (configuration not stated), the inhibition is -8.85% [at 12.3 µM] (inactive).

On to `COc1ccc(CN(C)C[C@H]2Oc3c(NC(=O)C4CCCCC4)cccc3C(=O)N([C@@H](C)CO)C[C@@H]2C)cc1`, for which the inhibition is 7.57% (inactive).

For the compound `O=S(=O)(NCc1ccccc1)c1ccc(S(=O)(=O)N2CCCC2)cc1`, the inhibition was -8.09% [at 12.3 µM] (inactive).

On to `O=C(C[C@@H]1C[C@@H]2c3cc(NS(=O)(=O)c4ccc(F)cc4)ccc3O[C@@H]2[C@H](CO)O1)NCc1ccccc1F`, for which the inhibition was 90.3% (active).

As to `C[C@@H]1CN([C@@H](C)CO)C(=O)c2cc(C#CCc3ccccc3)cnc2O[C@@H]1CN(C)C(=O)C1CCOCC1`, the inhibition was 6.96% (inactive).

As to `C[C@@H]1CN([C@@H](C)CO)C(=O)Cc2cc(NC(=O)Nc3ccccc3)ccc2O[C@@H]1CN(C)S(=O)(=O)c1ccc(F)cc1`, the inhibition is 56.4% (active).

As to `COc1ccc(NC(=O)N(C)C[C@@H]2Oc3ccc(NC(=O)Cc4cn(C)c5ccccc45)cc3CC(=O)N([C@@H](C)CO)C[C@H]2C)cc1`, the inhibition was -18.3% (inactive).
